# Rows were chosen to be rich in hits. Some 3.5% of all compounds tested hit in one or more screens of this group.
# PPC-1+TRAIL kill = PPC-1 cancer cell killing with TRAIL present; cell killing (% activity), % at 4 µM or 5 µM; PPC-1 cells + TRAIL, ATPLite viability luminescence; actives 0.41% (n = 220,000); AID 1443;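 active = cell killing above 50% in the first pass at 4 µM, then a duplicate retest at 5 µM averaging 50% or more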
# HSP90 refold inh = HSP90 refolding inhibition in rabbit reticulocyte lysate. luciferase refolding luminescence, 3 h. inhibition, % at 5.6 µM. actives 0.91% (n = 290,000). AID 1789;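 active = inhibition above the screen-wide mean plus 3 SD, computed separately per campaign, cut at about 16% in these data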;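 also: inhibitors lower the luminescence because luciferase stays unfolded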
# TROY signal inh = blocks TROY-dependent signaling in reporter cells. Q293 LMP1-TROYcd NF-kB luciferase reporter, 4 h. inhibition, % at 10 µM. actives 0.98% (n = 360,000);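 active = compounds whose plate-normalised and pattern-corrected inhibition of the luciferase reporter signal at the single screening dose is 50% or more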
# C8 TRAIL sens = caspase-8 TRAIL sensitization; inhibition (viability loss, TRAIL sensitization), % at 10 µM; NB7+C8 cells + TRAIL, ATPlite viability luminescence; actives 1% (n = 360,000); AID 624354;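 active = compounds causing at least 50% loss of cell viability in the single-dose screen, relative to plate controls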
# TWEAK-Fn14 inh = blocks TWEAK-Fn14 interaction in a reporter cell assay; TWEAK-stimulated Fn14 reporter cells, luciferase luminescence, 8 h; inhibition, % at 10 µM; actives 2% (n = 360,000); in the data active = inhibition above about 50%
# Platelet DG rel = modulates dense granule release in human platelets; inhibition, %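 (compounds screened at 7.5 µM in platelet-rich plasma)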; human platelet-rich plasma, SFLLRN dense granule ATP release, luminescence; actives 0.22% (n = 300,000);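 active = mean replicate score, as percent of positive control, at or above 50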
# Hits are given with their value; . = inactive; / = no result shown.
SMILES,PPC-1+TRAIL kill,HSP90 refold inh,TROY signal inh,C8 TRAIL sens,TWEAK-Fn14 inh,Platelet DG rel
C[C@H](CO)N1C[C@H](C)[C@H](CN(C)C(=O)c2cc(-c3ccccc3)on2)OCc2cnnn2CCCC1=O,/,/,.,.,.,/
Cc1cccc(-n2ncc3c(N4CCC(C)CC4)ncnc32)c1,.,.,.,50,.,.
CCN(CC(=O)NCc1cccs1)C(=O)c1ccc(C)o1,/,/,.,.,.,/
CC(C)(C)[C@@H]1C=C(C(=O)O)[C@H](c2ccc(Cl)cc2)N1S(=O)(=O)c1ccccc1,/,/,.,.,.,/
CNC(=O)Nc1ccccc1C(=O)NCc1ccccc1,.,.,.,.,62,.
Cc1nc(N)sc1-c1csc(Nc2ncccn2)n1,.,.,.,.,50,.
CCn1c2c(c(=N)c3c1CCC3)CCC2,.,.,.,.,.,.
CC(=O)Nc1cc(C)ns1,/,/,.,.,.,/
COC(=O)c1ccccc1NC(=O)c1nc(S(=O)(=O)Cc2ccccc2)ncc1Cl,/,.,58,95,76,.
CCCCn1c(NC(=O)CC)c(C#N)c2nc3ccccc3nc21,.,.,.,.,.,.
COC(=O)c1cc2c(C)nn(-c3ccccc3)c2s1,.,.,.,.,.,.
Cc1ccc(-c2nn(-c3ccccc3)cc2NC(=O)CCl)cc1,.,.,.,56,.,.
O=C(NCc1ccc(Cl)cc1)N1CCc2ccccc2C1,/,.,.,.,.,.
Cc1ccc(-c2n[nH]c(=S)n2/N=C/c2ccncc2)cc1,.,.,.,.,72,.
COc1ccc2c(c1)c1ncnc(N3CCN(Cc4ccc5c(c4)OCO5)CC3)c1n2C,.,.,/,/,/,/
Cc1cc(O)c2c(-c3ccccc3)cc(=O)oc2c1,.,.,.,.,.,/
O=C(COC(=O)c1ccccc1O)NCc1ccccc1Cl,/,/,.,.,.,/
COc1cc(/C=C2\SC(=O)NC2=O)ccc1Oc1ccc([N+](=O)[O-])cc1[N+](=O)[O-],.,.,.,.,63,.
CC(Sc1nc(=O)cc(N)n1CCc1ccccc1)C(=O)NCc1ccccc1 (stereo not given),.,.,.,.,.,.
O=[N+]([O-])c1cccc(C=NNc2ccc3ccccc3n2)c1O,/,/,75,57,97,/
Cc1ccc(C(=O)NC2CCN(CC(=O)NC3CCC(C)CC3)CC2)cc1 (stereo not given),/,.,.,.,.,.
Cc1ccc(Nc2nc(-c3cccs3)cs2)nc1,.,17,71,65,75,.
Cc1c(N=Nc2c(-c3ccc([N+](=O)[O-])cc3)[nH]n(C(N)=S)c2=O)cccc1[N+](=O)[O-],.,.,.,.,70,/
Cc1ccccc1NC(=O)c1cc(S(=O)(=O)N2CCCCC2)ccc1N1CCOCC1,/,/,.,.,.,/
COC1OC2COC(c3ccccc3)OC2C(O)C1NC(=O)c1ccccc1 (stereo not given),/,/,.,.,.,/
SMILES,PPC-1+TRAIL kill,HSP90 refold inh,TROY signal inh,C8 TRAIL sens,TWEAK-Fn14 inh,Platelet DG rel
CC(C)c1ccc(-n2nc3ccc(N)cc3n2)cc1,.,.,.,67.6,50.8,.
Cc1ccc2[nH]c3c(c2c1)CCCC3NC(=O)CCl (stereo not given),/,.,.,.,71,.
CC(=O)N1c2ccc(C)cc2Sc2c1ccc1ccccc21,/,/,.,.,.,/
CC(C)c1nc(=S)n(-c2ccccc2)[nH]1,.,.,68,.,.,.
CCN(CC)C(=O)c1cccc(-c2csc(C(C)(O)c3ccc(OC)cc3)n2)c1 (stereo not given),/,/,.,.,.,/
CC(NC(=O)c1ccc(OC2CCN(Cc3ccccn3)CC2)cc1)c1ccccc1 (stereo not given),.,.,.,.,.,.
CCSCCc1nnc(NC(=O)Nc2cccc(C(F)(F)F)c2)s1,.,.,63,.,64,.
NC(N)=NN=C(c1ccc(F)cc1)c1ccc(C(F)(F)F)cc1,/,/,.,.,56,/
O=Cc1ccc(C(=O)OCC(=O)Nc2ccc(F)cc2F)cc1,/,.,.,.,.,.
C=CCNC(=O)C1CC1(c1cccc(C)c1)c1cccc(C)c1 (stereo not given),/,/,.,.,.,.
C#Cc1cccc(Nc2nc(NCc3ccccc3OC)nc3ccsc23)c1,/,/,.,46,74,/
Cc1occc1-c1nnc(SC(C)C(=O)Nc2ccccc2F)o1 (stereo not given),/,/,.,.,.,/
Cc1ccc(C(=O)Nc2ccccc2C(=O)O)cc1S(=O)(=O)NCc1ccccc1,/,.,.,.,.,.
CCc1ccc(C(=O)Cn2ncc(Cl)c(Cl)c2=O)cc1,.,.,.,97,79,.
CC(C)NC(=O)c1onc(CSc2ccc(C(C)C)cc2)c1C(=O)O,96,.,.,.,.,.
O=C(N/N=C/c1cc([N+](=O)[O-])ccc1O)c1ccc(COc2ccc3c(c2)CCC3)o1,/,.,.,52,.,.
Cc1cccc(C2(c3cccc(C)c3)CC2C(=O)Nc2ccc([N+](=O)[O-])cc2O)c1 (stereo not given),.,.,60,.,74,.
CCOC(=O)CSc1c(-c2ccc(Cl)cc2)[nH]c2ccccc12,.,.,.,.,.,.
Cc1ccc(C(=O)Oc2cc(N)n(S(=O)(=O)c3ccc(F)cc3)n2)cc1,/,.,.,.,79,.
CC(C)c1ccc(N(C(=O)CNC(=O)c2ccco2)C(C(=O)NC2CCCC2)c2cccnc2)cc1 (stereo not given),/,.,.,.,.,.
O=C(Nc1cccc(Cl)c1)Nc1csc([N+](=O)[O-])c1,.,.,.,.,72,.
CCn1c(Cc2cccn2C)nnc1SCC(=O)c1ccc(C)cc1,.,.,.,.,.,58
COc1cccc(OC)c1C(=O)NCCc1ccccc1,/,/,.,.,.,.
C=CCOc1ccc(CN(C)CC(O)COc2ccc(CCC(C)=O)cc2)cc1 (stereo not given),/,.,.,.,55,.
O=C(Cc1cc(=O)[nH][nH]1)N/N=C/C=C/c1ccccc1,.,.,.,.,62,.
Cc1ccc(/C=C2\SC(=S)N(CCCC(=O)Nc3cc(C)on3)C2=O)cc1,/,.,.,.,73,.
O=C(NCc1ccccc1)c1nc(S(=O)(=O)Cc2ccccc2)ncc1Cl,/,.,70,.,82,.
CC(C)(C)c1ccc(NC(=O)CN2C(=O)NC(C)(C3CC3)C2=O)cc1 (stereo not given),/,/,.,.,.,/
COc1cc(/C=N/Nc2ccc3ccccc3c2)ccc1OC(=O)c1ccco1,.,.,.,.,51,.

# Screens deposited in PubChem BioAssay by several laboratories.
